# Earlier results, collected in PubChem BioAssay AID977611.
# About 3,900 (100%) of roughly 3,900 compounds were called active. Cut-off not given; nearly all actives show Kd up to about 4200 µM. So high a share suggests a set chosen from earlier hits. The list shows a part of the results. Starred links: 1 amine or outer side, 2 acyl side, 3 side chain; linkers in the order of their positions; H or OH if unused. *1 amine or outer side, *2 acyl side, *3 side chain or, on linkers, in order; H or OH if unused. Positions of bridges follow the written chain, without caps; N, C: chain ends. Where a SMILES comes first, the peptide text is derived from it. Non-standard residues stand in square brackets, D forms with d. Square brackets hold non-standard residues; d marks the D form. Residues, ends and D or L forms follow the SMILES beside them. Peptide text beside a SMILES is read from it. [ ]: non-standard residue; d: D form. Thr(P(OH)3+) = C[C@@H](O[P+](O)(O)O)[C@H](N)C(=O)O; X1 = C[C@](CCCCCC=[*:3])(N[*:1])C(=O)[*:2]; X2 = C[C@@](CCCCC=[*:3])(N[*:1])C(=O)[*:2]; Orn(CH(NH2)2) = NC(N)NCCC[C@H](N)C(=O)O; R8 = C=CCCCCCC[C@@](C)(N)C(=O)O; S5 = C=CCCC[C@](C)(N)C(=O)O; Abu = CC[C@H](N)C(=O)O
# Test: PubChem AID 977611
# Conditions: PDB protein-ligand complexes, literature Kd
compound,measurement,setting,value
H-SYGHLSIG-OH,Kd,"protein: MALTOSE-BINDING PERIPLASMIC PROTEIN, SUPPRESSOR OF FUSED HOMOLOG (W61D, L62S, G63F, P453A, K457A mutation), PDB entry 4blb",4.47 µM (active)
OS(O)(O)CCNC1CCCCC1,Kd,"protein: Interleukin-13 receptor subunit alpha-1, PDB entry 4hwb",0.00057 µM (active)
C[C@H](N)C(=O)N[C@@H](CCCNC(N)N)C(=O)N[C@H](C(=O)N[C@@H](CCCC[N+](C)(C)C)C(=O)N[C@@H](CCC(N)=O)C(=O)N[C@H](C(=O)N[C@@H](C)C(=O)N[C@@H](CCCNC(N)N)C(=O)N[C@@H](CCCCN)C(=O)N[C@@H](CO)C(=O)N[C@H](C(=O)NCC(=O)NCC(=O)N[C@@H](CCCCN)C(=O)N[C@@H](C)C(=O)O)[C@@H](C)O)[C@@H](C)O)[C@@H](C)O,Kd,"protein: bromodomain PHD finger transcription factor, PDB entry 2fuu",2.7 µM (active)
CC(=O)NCCCC[C@H](NC(=O)[C@H](CCCNC(N)N)NC(=O)[C@H](C)NC(=O)[C@@H](NC(=O)[C@H](CCC(N)=O)NC(=O)[C@H](CCCCN)NC(=O)[C@@H](NC(=O)[C@H](CCCNC(N)N)NC(=O)[C@H](C)N)[C@@H](C)O)[C@@H](C)O)C(=O)N[C@@H](CO)C(=O)N[C@H](C(=O)NCC(=O)NCC(=O)N[C@@H](CCCCN)C(=O)N[C@@H](C)C(=O)O)[C@@H](C)O,Kd,"protein: Histone acetyltransferase PCAF, PDB entry 2rnw",1050 µM (active)
O=C(O)c1ccc2cc[nH]c2c1,Kd,"protein: Protease (Q7K, L33I, L63I, C67A, C95A mutation), PDB entry 4ej8",4.1 µM (active)
CSCC[C@H](NC(=O)[C@H](C)N)C(=O)N[C@@H](CCCCN)C(=O)N[C@@H](CCCNC(N)N)C(=O)N[C@@H](Cc1cnc[nH]1)C(=O)NCC(=O)N[C@@H](CC(C)C)C(=O)N[C@@H](CC(=O)O)C(=O)N[C@@H](CC(N)=O)C(=O)N[C@@H](Cc1ccc(O)cc1)C(=O)N[C@@H](CCCNC(N)N)C(=O)NCC(=O)N[C@@H](Cc1ccc(O)cc1)C(=O)N[C@@H](CO)C(=O)O (H-AMK[Orn(CH(NH2)2)]HGLDNY[Orn(CH(NH2)2)]GYS-OH),Kd,"protein: I-Ag7, PDB entry 1f3j",6 µM (active)
H-AHGMLKLYYGLS-OH,Kd,"protein: Syntaxin-6, PDB entry 4j2c",5.6 µM (active)
CC(=O)N[C@H](C(=O)N[C@@H](CO)C(=O)N[C@@H](Cc1ccccc1)C(=O)N[C@]1(C)CCCCCC/C=C/CCC[C@@](C)(C(N)=O)NC(=O)[C@H](CC(C)C)NC(=O)[C@H](CC(C)C)NC(=O)[C@H](Cc2ccc(O)cc2)NC(=O)[C@H](Cc2c[nH]c3ccccc23)NC(=O)[C@H](Cc2ccc(O)cc2)NC(=O)[C@H](CCC(=O)O)NC1=O)[C@@H](C)O (Ac-TSF[R8]EYWYLL[S5]-NH2; staple (E) 4-11),Kd,"protein: E3 UBIQUITIN-PROTEIN LIGASE MDM2-M62A, PDB entry 4umn",0.0631 µM (active)
CC[C@H](N)C(=O)N[C@H](C(=O)N[C@@H](Cc1ccccc1)C(=O)N[C@]1(C)CCCCC/C=C/CCCC[C@@](C)(C(=O)N[C@@H](CCC(N)=O)C(=O)N[C@@H](CC(N)=O)C(=O)O)NC(=O)[C@H](CC(C)C)NC(=O)[C@H](CC(C)C)NC(=O)[C@H](CCCNC(N)N)NC(=O)[C@H](Cc2c[nH]c3ccccc23)NC(=O)[C@H](CC(C)C)NC(=O)[C@H](CC(N)=O)NC1=O)[C@@H](C)O (H-[Abu]TF[X1]NLW[Orn(CH(NH2)2)]LL[X2]QN-OH; staple (E) 4-11),Kd,"protein: E3 ubiquitin-protein ligase Mdm2, PDB entry 3v3b",0.055 µM (active)
CC(C)C[C@H](NC(=O)[C@]1(C)CCC/C=C\CCC[C@](C)(NC(=O)[C@H](CCCNC(N)N)NC(=O)[C@H](CO)NC(=O)[C@H](Cc2ccc(O)cc2)NC(=O)[C@H](CCCNC(N)N)NC(=O)[C@H](CCCCN)NC(=O)[C@@H](N)CCCCN)C(=O)N[C@@H](CCC(N)=O)C(=O)N[C@@H](CC(C)C)C(=O)N[C@@H](CC(C)C)C(=O)N1)C(N)=O,Kd,"protein: EUKARYOTIC TRANSLATION INITIATION FACTOR 4E, PDB entry 4bea",0.005 µM (active)
COc1cc(-c2ccc3ncc(-c4cccc([C@@H](O)NCCN(C)C)c4)n3n2)ccc1O,Kd,"protein: Death-associated protein kinase 1 DAPK1, PDB entry 4txc",0.24 µM (active)
CC(C)C[C@H](NC(=O)CNC(=O)[C@H](CO)NC(=O)[C@@H]1CCCN1C(=O)[C@@H](N)CC(C)C)C(=O)N[C@@H](CC(C)C)C(=O)N[C@H](C(=O)N1CCC[C@H]1C(=O)N1CCC[C@H]1C(=O)N[C@@H](CCC(N)=O)C(=O)N[C@@H](CO[P+](O)(O)O)C(=O)NCC(=O)O)[C@H](C)O[P+](O)(O)O,Kd,"protein: Skp1-Fbw7, PDB entry 2ovq",0.07 µM (active)
CC(C)C[C@H](NC(=O)[C@@H]1CCCN1C(=O)[C@@H]1CCCN1C(=O)[C@@H](NC(=O)[C@@H]1CCCN1C(=O)[C@H](CC(C)C)NC(=O)[C@@H](N)CC(C)C)[C@@H](C)O)C(=O)N[C@@H](CO)C(=O)N1CCC[C@H]1C(=O)N[C@@H](CO)C(=O)N[C@@H](CCCNC(N)N)C(=O)N[C@@H](CCCNC(N)N)C(=O)N[C@@H](CO)C(=O)NCC(=O)O (H-LLPTPPLSPS[Orn(CH(NH2)2)][Orn(CH(NH2)2)]SG-OH),Kd,"protein: Bin1C SH3 domain, PDB entry 1mv0",93.3 µM (active)
CC(C)[C@H](NC(=O)[C@H](C)NC(=O)[C@@H](NC(=O)[C@@H](N)CCCCN)C(C)C)C(=O)N[C@H](C(=O)N[C@@H](CCCNC(N)N)C(=O)N[C@H](C(=O)N1CCC[C@H]1C(=O)N1CCC[C@H]1C(=O)N[C@@H](CCCCN)C(=O)O)[C@@H](C)O[P+](O)(O)O)C(C)C (H-KVAVV[Orn(CH(NH2)2)][Thr(P(OH)3+)]PPK-OH),Kd,"protein: anti-ptau heavy chain and anti-ptau light chain, PDB entry 4glr",0.00035 µM (active)
CC(C)[C@H](NC(=O)[C@H](CCCCN)NC(=O)[C@H](CCCNC(N)N)NC(=O)[C@H](CCCCN)NC(=O)[C@H](CCCCN)NC(=O)[C@H](CCCCN)NC(=O)[C@@H]1CCCN1C(=O)[C@@H]1CCCN1C(=O)[C@H](CO)NC(=O)CN)C(=O)NCC(=O)O (H-GSPPKKK[Orn(CH(NH2)2)]KVG-OH),Kd,"protein: IMPORTIN SUBUNIT ALPHA-1A, PDB entry 4b8o",0.004 µM (active)
CC(=O)N1CCC[C@H]1C(=O)N1CCC[C@H]1C(=O)NCC(=O)N1CCC[C@H]1C(=O)N1CCC[C@H]1C(=O)NCC(=O)N1CCC[C@H]1C(=O)N[C@H](C(=O)NCC(=O)N1CCC[C@H]1C(=O)N[C@@H](CCCNC(N)N)C(=O)NCC(=O)N1CCC[C@H]1C(=O)N1CCC[C@H]1C(=O)NCC(=O)N1CCC[C@H]1C(=O)N1CCC[C@H]1C(=O)O)[C@@H](C)O (Ac-PPGPPGPTGP[Orn(CH(NH2)2)]GPPGPP-OH),Kd,"protein: HSP47, PDB entry 3zha",1 µM (active)
CC(C)[C@H](NC(=O)[C@H](CO)NC(=O)[C@@H](NC(=O)[C@@H](N)CCCCN)C(C)C)C(=O)N[C@H](C(=O)N[C@@H](CCCNC(N)N)C(=O)N[C@H](C(=O)N1CCC[C@H]1C(=O)N1CCC[C@H]1C(=O)N[C@@H](CCCCN)C(=O)N[C@@H](CO)C(=O)N1CCC[C@H]1C(=O)N[C@@H](CO)C(=O)O)[C@H](C)O[P+](O)(O)O)C(C)C (H-KVSVV[Orn(CH(NH2)2)][X1]PPKSPS-OH),Kd,"protein: Pin1 WWdomain, PDB entry 1i8h",29 µM (active)
N[C@@H](CCC(=O)N[C@@H](CS)C(=O)NCC(=O)O)C(=O)O,Kd,"protein: mitochondrial ABC transporter, Atm1, PDB entry 4myh",23 µM (active)
same,Kd,"protein: protein yqjG, PDB entry 4g0l",6.5 µM (active)
CNC(CSSC[C@H](NC(=O)CC[C@H](N)C(=O)O)C(=O)NCC(=O)O)C(=O)NCC(=O)O (some centres not stated),Kd,"protein: PUTATIVE AMINO ACID BINDING PROTEIN, PDB entry 4c0r",12.2 µM (active)
CC(C)C[C@H](NC(=O)[C@H](CC(C)C)NC(=O)[C@H](CCC(=O)O)NC(=O)[C@@H](N)CO)C(=O)N[C@@H](CCCCN)C(=O)N[C@@H](Cc1ccc(O)cc1)C(=O)N[C@@H](CC(C)C)C(=O)N[C@H](C(=O)N[C@H](C(=O)O)[C@@H](C)O)[C@@H](C)O (H-SELLKYLTT-OH),Kd,"protein: the ligand binding domain (LBD) of the estrogen-related receptor ? (ERR?, NR3B1), PDB entry 1xb7",0.6 µM (active)
H-SQEKFFQELFDS-OH,Kd,"protein: Peroxisomal Membrane Anchor Protein Pex14, PDB entry 2w85",9.17 µM (active)
